Screening data (PubChem BioAssay)
KCNH2 3.1 inh – KCNH2 3.1 (human) potassium channel inhibition. U2OS KCNH2 3.1, thallium flux FluxOr; stronger effect = lower value. activity change, % (tested at about 1.8 µM). 340,000 compounds, 0.95% hits. AID 720553;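 active means maximum activity change below -70%; inconclusive means maximum activity change from -70% to -50%; inactive means maximum activity change above -50%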;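 further: thallium influx rate constant from kinetic fluorescence after stimulation buffer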
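Steps: virus added to U2OS suspension (4 h, RT, dark); medium with 10% FBS added, cells plated, 37 C overnight; FluxOr/Red40 loading buffer 45 min RT; stimulation buffer, 2 min kinetic read; rate constant normalized.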
SW480 rereplic – DNA re-replication induction in SW480 cells | 340,000 compounds, 1.8% hits | SW480 DNA re-replication, Hoechst DNA content imaging, 48 h | Potency, µM (titrated, usually from 46.1 µM), usual class: activators; further: nearly all actives have a fitted effect of over 55% in size
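250 cells/well; 23 nL cpd via pin tool; 48 hr, 37 C, 5% CO2; Hoechst 40 min; imager read of total nuclear intensity, ex 405/em 500-530 nm.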
KB-3-1 cytotox – KB-3-1 parental cell cytotoxicity; KB-3-1 viability, CellTiter-Glo ATP luminescence, 72 h; Potency, µM (series often up to 46.1 µM), hits mostly cytotoxic; 400,000 compounds, 1.4% hits; further: nearly all actives have a fitted effect of over 60% in size
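Here the drug-naive KB-3-1 line serves as comparator for MDR sub-line selectivity; cells received compound titrations, 72 h at 37 °C, then CellTiter-Glo readout.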
KCNH2 WT inh – inhibitors of human wildtype KCNH2 potassium channel; Q12809; 340,000 compounds, 0.37% hits; activity change, % at 1.84 µM; U2OS, BacMam KCNH2, thallium flux FluxOr; stronger effect = lower value;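 active means maximum activity change below -70%; inconclusive means maximum activity change between -70% and -50%; inactive means maximum activity change above -50%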
Target sequence (Q12809 whole entry, looked up): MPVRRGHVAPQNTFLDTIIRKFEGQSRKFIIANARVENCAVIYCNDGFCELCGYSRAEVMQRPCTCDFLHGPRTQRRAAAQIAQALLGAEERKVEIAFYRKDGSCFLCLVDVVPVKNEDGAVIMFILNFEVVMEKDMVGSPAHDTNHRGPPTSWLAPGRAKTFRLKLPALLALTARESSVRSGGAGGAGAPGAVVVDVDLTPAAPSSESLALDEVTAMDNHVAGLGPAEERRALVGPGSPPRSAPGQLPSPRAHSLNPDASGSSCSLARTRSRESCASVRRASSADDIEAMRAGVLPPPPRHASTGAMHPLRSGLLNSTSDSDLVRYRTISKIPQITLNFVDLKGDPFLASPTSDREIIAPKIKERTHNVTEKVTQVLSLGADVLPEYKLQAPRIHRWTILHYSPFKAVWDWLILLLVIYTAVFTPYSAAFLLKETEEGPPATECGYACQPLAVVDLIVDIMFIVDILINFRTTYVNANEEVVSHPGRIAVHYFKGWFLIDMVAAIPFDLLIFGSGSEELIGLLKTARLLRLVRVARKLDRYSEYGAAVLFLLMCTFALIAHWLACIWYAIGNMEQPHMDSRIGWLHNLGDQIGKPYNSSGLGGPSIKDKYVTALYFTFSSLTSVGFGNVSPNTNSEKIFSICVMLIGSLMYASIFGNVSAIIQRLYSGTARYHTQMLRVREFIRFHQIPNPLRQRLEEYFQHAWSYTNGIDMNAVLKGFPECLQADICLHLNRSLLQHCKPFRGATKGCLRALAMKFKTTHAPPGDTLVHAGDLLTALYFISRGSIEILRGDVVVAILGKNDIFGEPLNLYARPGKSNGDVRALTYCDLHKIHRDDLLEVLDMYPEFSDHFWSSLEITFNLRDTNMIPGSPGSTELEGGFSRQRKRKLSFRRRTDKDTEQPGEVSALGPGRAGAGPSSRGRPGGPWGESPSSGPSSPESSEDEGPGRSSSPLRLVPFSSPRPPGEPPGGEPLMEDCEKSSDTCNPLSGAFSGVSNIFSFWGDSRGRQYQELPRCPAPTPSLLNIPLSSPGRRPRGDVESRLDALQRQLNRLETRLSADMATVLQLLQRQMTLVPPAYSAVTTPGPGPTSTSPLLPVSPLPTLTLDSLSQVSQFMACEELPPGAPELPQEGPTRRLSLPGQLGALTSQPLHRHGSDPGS
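U2OS cells were transduced with wild-type KCNH2 virus (2.03 x 10^8 / mL) for 4 h at room temperature, then cultured overnight at 37 C. Thallium flux was read with FluxOr dye. Rate constants were normalized to DMSO controls.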
MCF10A rerep – inducers of DNA re-replication in MCF 10A breast cells; MCF 10A DNA re-replication, Hoechst nuclear intensity, 48 h; Potency, µM (series often up to 46.1 µM), actives largely listed as activators; 350,000 compounds, 2.9% hits; further: nearly all actives have a fitted effect of over 50% in size
KB-V1 cytotox – KB-V1 MDR subline cytotoxicity; KB-V1 MDR cells viability, CellTiter-Glo, 72 h; Potency, µM (highest dose often 46.1 µM), most hits filed as cytotoxic; 400,000 compounds, 3.4% hits; AID 1347076; further: nearly all actives have a fitted effect of over 60% in size
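Potencies derive from concentration-effect curves fitted to normalized luminescence (CellTiter-Glo) of KB-V1 cells treated for 72 h at 37 degrees C in phenol-red-free DMEM containing 10% FBS.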
Large screens that a line does not name were inactive; ! = not confirmed by another sample. Shown are actives, neighbours in structure and some others; about 7.6% of the full set was active somewhere. Unless noted, the call rests on the fitted dose curve; in most records, active means well fitted curve in the direction sought with a large enough effect; inconclusive means small, poorly fitted or top-dose-only effect, or another doubt; inactive means no such curve, though single readings can be large; an effect the other way counts as inactive or inconclusive.

COc1ccc(CN([C@H](CO)CC(C)C)S(=O)(=O)N(Cc2ccccc2)[C@H](CO)CC(C)C)cc1	KB-3-1 cytotox inconclusive, KB-V1 cytotox 16µM! (no result: KCNH2 3.1 inh, KCNH2 WT inh)
CSc1nc2ccc(S(=O)(=O)N3CCOCC3)cc2s1	none
Cc1ccc(C(=O)Nc2ccc(Cc3ccncc3)cc2)cc1[N+](=O)[O-]	KB-3-1 cytotox inconclusive, KB-V1 cytotox 5.8µM
c1ccc(C[C@H]2CN=C(Nc3ccccc3)N2CCCC2CCCC2)cc1	KCNH2 3.1 inh -95.7, KCNH2 WT inh -93.1
COc1ccc(NC(=O)c2[nH]c(C)c(C(C)=O)c2C)cc1Cl	SW480 rereplic inconclusive, MCF10A rerep inconclusive
COc1ccc(CN([C@H](C)CO)S(=O)(=O)N(Cc2ccccc2)[C@H](CO)C(C)C)cc1	none
N/C(=N\OC(=O)c1ccccc1)C(C(=O)NOC(=O)c1ccccc1)C1CCCCC1 (configuration not stated)	SW480 rereplic inconclusive, KB-3-1 cytotox 23µM, MCF10A rerep inconclusive, KB-V1 cytotox inconclusive
CCC(=O)OCC(=O)Nc1cc([N+](=O)[O-])ccc1Cl	none
COc1ccc(C(=O)/C=C/C(=O)N(CC(=O)NC2CCCCC2)Cc2ccccc2OC)c(O)c1	SW480 rereplic 3.3µM, KB-3-1 cytotox inconclusive, MCF10A rerep inconclusive, KB-V1 cytotox 15µM
COc1ccc(-n2nc3cc(C)c(N)cc3n2)cc1Cl	SW480 rereplic 14.6µM, MCF10A rerep 3.26µM
COc1cccc(/C=N\NC(=O)c2ccc(Cn3cc(Br)c([N+](=O)[O-])n3)o2)c1O	SW480 rereplic 0.731µM, KB-3-1 cytotox inconclusive, MCF10A rerep inconclusive, KB-V1 cytotox inconclusive
Cc1nc(SCC(=O)NCc2ccco2)c2c3c(sc2n1)CCCC3	KB-3-1 cytotox inconclusive, MCF10A rerep inconclusive, KB-V1 cytotox inconclusive
Cc1cc(C)cc(N=Cc2ccc([N+](=O)[O-])s2)c1	SW480 rereplic 3.7µM, KB-3-1 cytotox inconclusive, MCF10A rerep 21µM, KB-V1 cytotox inconclusive
CCOCCn1c(SCc2ccc(F)cc2)nc2c1c(=O)[nH]c(=O)n2C	none
O=C(/C=C/c1ccco1)Nc1sc2c(c1C(=O)O)CCC2	none
O=C(O)CCc1nn2c3ccccc3n(CC(=O)c3cccs3)c2nc1=O	KB-V1 cytotox inconclusive
Cc1cccc(Cn2cccc2CNS(=O)(=O)c2ccccc2F)c1	none (no result: KCNH2 3.1 inh, SW480 rereplic, KCNH2 WT inh, MCF10A rerep)
Cc1ccc(C(=O)Nc2nc3ccc(S(=O)(=O)N4CCCC4)cc3s2)cc1	none (no result: KCNH2 3.1 inh, SW480 rereplic, KCNH2 WT inh, MCF10A rerep)
CC(C)C1C(=O)N(Cc2cn(CCC3OCCO3)nn2)CCS(=O)(=O)N1Cc1ccc(-c2ccc(Cl)cc2)cc1 (configuration not stated)	KB-3-1 cytotox inconclusive, KB-V1 cytotox 16µM (no result: SW480 rereplic, MCF10A rerep)
Cc1ccc(S(=O)(=O)N(C)c2ccc(OCC(=O)Nc3nc4c(ccc5ccccc54)s3)cc2)cc1	KB-V1 cytotox 4.1µM
CCOC(=O)c1cc(C#N)c(SC(C(=O)N2CCCCC2)c2ccccc2)nc1C (configuration not stated)	none (no result: KCNH2 3.1 inh, SW480 rereplic, KCNH2 WT inh, MCF10A rerep)
CCCCOc1ccc(Br)cc1CSC(=N)N	SW480 rereplic inconclusive, KB-3-1 cytotox 23µM, MCF10A rerep inconclusive, KB-V1 cytotox 8.2µM
COC(=O)c1cc(Nc2cc(C)c3ccc(O)cc3n2)cc(C(=O)OC)c1	SW480 rereplic inconclusive, MCF10A rerep 15µM
C[C@@H](c1ccccc1)N1C[C@H](COCc2ccccc2)Oc2cc(N3CCC[C@@H]3CO)ccc2S1(=O)=O	none (no result: KCNH2 3.1 inh, SW480 rereplic, KCNH2 WT inh, MCF10A rerep)
CCOC(=O)CC[C@H](NC(=O)Cn1cc(C)c(=O)[nH]c1=O)C(=O)OCC	none
Cc1ccc(CN2CCN(/N=C/c3sccc3C)CC2)c(C)c1	KB-V1 cytotox 15µM
CCOC(=O)c1c(C)n(-c2ccccc2)c2ccc(OC(=O)c3ccccc3NC(=O)C(C)(C)C)cc12	KB-V1 cytotox inconclusive (no result: KCNH2 3.1 inh, SW480 rereplic, KCNH2 WT inh, MCF10A rerep)
CCN1C(=O)[C@H]2[C@@H](c3ccc(-c4ccc5c(c4)OCO5)c(OC)c3)N[C@@](CC(C)C)(C(=O)OC)[C@H]2C1=O	none
COc1ccc(-c2cc(C(=O)Nc3sc4c(c3C#N)CCCC4)c3ccccc3n2)cc1	KB-V1 cytotox inconclusive
Cc1cccc(-n2ncc3c(NNC(=O)c4ccccc4Cl)ncnc32)c1	KB-V1 cytotox inconclusive (no result: KCNH2 3.1 inh, SW480 rereplic, KCNH2 WT inh, MCF10A rerep)
COC(=O)c1cc2c(ccn2-c2ccc(F)cc2)n1Cc1ccc(OC(C)=O)cc1	MCF10A rerep inconclusive, KB-V1 cytotox inconclusive
CCOC(=O)C1(CCc2ccccc2)CCN(C(=O)c2occc2C)CC1	SW480 rereplic 1.64µM, KB-V1 cytotox inconclusive
O=c1[nH]ncc(NCCc2ccccc2)c1Cl	KB-3-1 cytotox inconclusive, KB-V1 cytotox 8.2µM
CCc1cccc(Nc2c3c(nc4ncnn24)CCC3)c1	KB-V1 cytotox 18µM
c1c[nH]c(C2CCN(c3ncc(-c4ccc5c(c4)OCCCO5)s3)CC2)n1	none (no result: KCNH2 3.1 inh, SW480 rereplic, KCNH2 WT inh, MCF10A rerep)
Cc1cc2occ(CC(=O)N(C)CC(=O)Nc3cccc(F)c3)c2cc1C	SW480 rereplic inconclusive
CCSc1ccccc1C(=O)Nc1cccc(OC)c1	KB-V1 cytotox 18µM
Nc1nc(N)c2c(OCc3ccc(C(F)(F)F)cc3)cccc2n1	KB-3-1 cytotox inconclusive (no result: KCNH2 3.1 inh, SW480 rereplic, KCNH2 WT inh, MCF10A rerep)
O=C(NCCCNC(=O)c1c(Cl)cccc1Cl)c1c(Cl)cccc1Cl	KB-3-1 cytotox inconclusive
Cn1ncc2c(NCCc3ccccc3)nc(Cl)nc21	KB-3-1 cytotox inconclusive, KB-V1 cytotox 4.6µM
CC1(C)CC(=O)c2sc(NC(=O)CCS(=O)(=O)c3ccccc3)nc2C1	KB-3-1 cytotox 21µM, MCF10A rerep 23µM
COc1ccc(Cl)cc1NC(=O)CN(C)C(=O)c1cccc(S(=O)(=O)N2CCN(C)CC2)c1	KB-V1 cytotox 20.6µM
Cc1ccc(OC(=O)CCC(=O)Nc2ccc(C)c(C)c2)cc1	none
CCC(C)(C)NC(=O)C(c1ccc(OC)cc1)N(C(=O)CCC(=O)Nc1cc(C)on1)c1ccc2c(c1)OCCO2 (configuration not stated)	none
COc1ccc(-c2oc3ncn(CCN4CCOCC4)c(=N)c3c2-c2ccc(OC)cc2)cc1	SW480 rereplic inconclusive, KB-3-1 cytotox inconclusive, MCF10A rerep 13µM, KB-V1 cytotox inconclusive
COCCn1c(C)cc(C(=O)COC(=O)c2[nH]c(C)c(C(C)=O)c2C)c1C	KB-3-1 cytotox inconclusive, KB-V1 cytotox 4.11µM
CCc1n[nH]c(=S)n1/N=C/c1ccc(-c2ccc(Br)cc2)o1	MCF10A rerep 18µM
Cc1ccc(C)c(Cn2c(=O)n(CCCC(=O)NCc3ccco3)c(=O)c3ccccc32)c1	KB-3-1 cytotox inconclusive
O=C(Nc1nc(-c2nc3ccccc3s2)cs1)c1ccc(S(=O)(=O)N2CCOCC2)cc1	KB-3-1 cytotox inconclusive, KB-V1 cytotox 4.6µM
